# Laboratory results taken from PubChem BioAssay AID720711 (National Center for Advancing Translational Sciences (NCATS), 2013).
# Screen size: about 360,000 compounds; about 290 (0.081%) were called active. The call rests on the fitted dose curve; in most records, active means well fitted activation curve with a large enough effect; inconclusive means small, poorly fitted or top-dose-only effect; inactive means no such curve, though single readings can be large or run the other way. Shown is part of a subset that was picked to be rich in actives. Where a call stands in place of a potency, no number is given.
# Biological target: Rap guanine nucleotide exchange factor 4 (Homo sapiens) (UniProt Q8WZA2)
# Sequence (Q8WZA2 whole entry, looked up): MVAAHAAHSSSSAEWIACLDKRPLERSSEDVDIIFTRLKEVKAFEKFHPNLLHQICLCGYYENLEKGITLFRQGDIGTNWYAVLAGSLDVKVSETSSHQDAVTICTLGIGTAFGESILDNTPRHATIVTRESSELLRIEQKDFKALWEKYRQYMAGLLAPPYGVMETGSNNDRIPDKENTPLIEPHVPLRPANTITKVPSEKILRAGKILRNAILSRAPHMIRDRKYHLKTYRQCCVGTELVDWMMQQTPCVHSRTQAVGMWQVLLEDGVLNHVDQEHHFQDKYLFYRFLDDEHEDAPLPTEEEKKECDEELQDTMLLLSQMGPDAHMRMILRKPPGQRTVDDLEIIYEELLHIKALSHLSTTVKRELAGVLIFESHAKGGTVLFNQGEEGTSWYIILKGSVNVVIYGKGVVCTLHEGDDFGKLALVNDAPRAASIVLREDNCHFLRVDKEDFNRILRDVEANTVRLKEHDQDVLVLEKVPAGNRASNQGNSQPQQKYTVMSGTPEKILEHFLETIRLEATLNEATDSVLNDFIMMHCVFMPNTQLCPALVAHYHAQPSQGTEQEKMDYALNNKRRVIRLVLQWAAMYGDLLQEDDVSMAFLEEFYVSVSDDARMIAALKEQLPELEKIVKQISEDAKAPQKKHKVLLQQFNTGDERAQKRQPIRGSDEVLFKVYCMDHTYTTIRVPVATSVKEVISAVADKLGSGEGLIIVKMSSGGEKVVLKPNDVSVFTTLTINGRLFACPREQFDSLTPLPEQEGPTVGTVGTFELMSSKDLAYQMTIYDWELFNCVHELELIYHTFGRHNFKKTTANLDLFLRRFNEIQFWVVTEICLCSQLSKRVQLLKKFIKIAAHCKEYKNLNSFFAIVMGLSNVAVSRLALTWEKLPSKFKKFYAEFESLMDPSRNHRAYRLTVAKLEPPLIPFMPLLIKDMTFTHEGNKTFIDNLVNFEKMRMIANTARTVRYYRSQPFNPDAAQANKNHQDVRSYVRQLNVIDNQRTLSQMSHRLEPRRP
# Experiment: qHTS for Agonist of cAMP-regulated guanine nucleotide exchange factor 4 (EPAC2): primary screen; further: nearly all actives have a fitted effect of over 50% in size
# Settings: biochemical qHTS; Potency: EPAC2 activation; series mostly up to 154 µM
# Text: In multi-cellular eukaryotic organisms, the effects of cAMP are transduced by two ubiquitously-expressed intracellular cAMP receptors, the classic protein kinase A/cAMP-dependent protein kinase (PKA/cAPK) and the more recently discovered exchange protein directly activated by cAMP/cAMP-regulated guanine nucleotide exchange factor (EPAC/cAMP-GEF). Both PKA and EPAC are ubiquitously expressed in all tissues, and an increase in intracellular cAMP levels will lead to the activation of both PKA and EPAC. Therefore, careful dissections of the individual role and relative contribution of EPAC and PKA within the overall cAMP signaling in various model systems are critical for further elucidating the mechanism of cAMP signaling. To date no EPAC-specific antagonists and agonist, as well as isoform-specific agonists have been reported, and developing EPAC-specific pharmacological probes to determine the physiological functions that EPAC play in the overall cAMP-mediated signaling remains a major challenge within the research field. Furthermore, identified regulators of EPAC may lead to new mechanism-based therapeutic strategies specifically targeting the EPAC / cAMP-signaling components as EPAC has been implicated to play important roles in major human pathological conditions such as diabetes, heart disease, and cancer.
# This qHTS will be used to screen the Molecular Libraries Small Molecule Repository (MLSMR) as a concentration-titration series using the NCGC unique quantitative screening (qHTS) platform to find activators for EPAC2. In addition, this assay will also be used as a counterscreen for the EPAC1 qHTS. This fluorescent based assay is developed and validated for EPAC2 that measures exchange using EPAC effector Rap1 complex with BODIPY-GDP, a GDP analog with a tethered fluorophores. Activators are identified by monitoring the change in fluorescence signal as the exchanged free BODIPY-GDP has a reduced fluorescence compared to Rap1-bound BODIPY-GDP. […] in signal (activation) is the desired outcome for the EPAC2 agonist while no activity in this assay is desired for the EPAC1 agonist counterscreen.
# [1] de Rooij, J., Zwartkruis, F. J., Verheijen, M. H., Cool, R. H., Nijman, S. M., Wittinghofer, A., and Bos, J.L. (1998) Nature 396, 474-477
# [2] Kawasaki, H., Springett, G. M., Mochizuki, N., Toki, S., Nakaya, M., Matsuda, M., Housman, D. E., and Graybiel, A. M. (1998) Science 282, 2275-2279
# NIH Chemical Genomics Center [NCGC]
# NIH Molecular Libraries Probe Centers Network [MLPCN]
# Assay Submitter (PI): Xiaodong Cheng, The University of Texas, Medical Branch
# Briefly, three uL of reagents (100 nM EPAC2, 250 nM RAP1B-BODIPY-GDP, 50 uM GDP) were dispensed into a 1536-well Greiner black solid-bottom medium binding assay plate. Controls and test compounds (23 nL) were transferred to the plate via a Kalypsys pin tool equipped with a 1536-pin array. The plates were centrifuged at 1,000 rpm for 15 seconds followed by 5 minute incubation at room temperature. The assay plates were read at 5 minute intervals for 30 minutes in the ViewLux plate reader using 480nm excitation and 540nm emission filters. The results were normalized to the agonist positive control of 6.5 mM cAMP.
# Potency means the concentration at half of the fitted maximal effect.
row,Structure (SMILES),Potency
1,Cc1oc(C)c(C(=O)NCCCC(=O)O)c1C(=O)NCCCC(=O)O,inactive
2,Oc1ccc2ccc3cccc[n+]3c2c1,100 µM (active)
3,CC12c3ccccc3C(c3ccccc31)C1C(=O)N(Cc3cccnc3)C(=O)C12 (stereo unspecified),inactive
4,c1ccc(C[C@H]2CNCCN2CCC23CC4CC(CC(C4)C2)C3)cc1,inactive
5,Cc1cccc(-n2c(O)c(C=Nc3ccccc3N)c(=O)[nH]c2=O)c1,inactive
6,O=C(C1CCC1)N1CCN(S(=O)(=O)c2ccc([N+](=O)[O-])cc2)CC1,inactive
7,CCn1cc(NC(=O)Nc2ccc(OC)c(OC)c2)c(C(N)=O)n1,inactive
8,Cc1ccc(S(=O)(=O)N2[C@@H](Cc3ccccc3)CO[C@H]2CC(=O)OCc2ccccc2)cc1,inactive
9,COc1ccc2c(CC(=O)OCC(=O)NC(N)=O)coc2c1,inactive
10,CN(CCOc1ccc(Br)cc1)CC(=O)Nc1cccc(S(=O)(=O)NC2=NCCC2)c1,inactive
11,COC(=O)c1ccc([C@@H](O)[C@H](C)C(=O)CC(=O)OC(C)(C)C)cc1,inactive
12,COCCNc1nc2nonc2nc1N(C)Cc1ccc(C)cc1,inactive
13,O=C(Nc1ccc2c(c1)C(=O)OC2)Nc1cccc2ccccc12,inactive
14,Nc1nnc(SCCN2C(=O)c3ccccc3S2(=O)=O)s1,inactive
15,Nc1nnc(SCC(=O)OCc2ccc(Cl)c(Cl)c2)s1,inactive
16,Cc1occc1-c1nnc(SCC(=O)NC2(C#N)CCCC2)n1C,inactive
17,CCC1C(C#N)=C(SC)NC2=C1C(=O)CC(C)(C)C2 (stereo unspecified),inactive
18,Cc1nn(C(C)C(=O)NCCC2=CCCCC2)c(=O)c2nn(-c3ccccc3)c(C)c12 (stereo unspecified),inactive
19,COc1ccc(NC(=O)C(=O)NCC(c2ccco2)N2CCc3ccccc3C2)cc1 (stereo unspecified),inactive
20,CCCCN1C(=O)C(CC(=O)NC(c2ccccc2)c2ccccc2)CC(C(=O)N2CCOCC2)=C1C (stereo unspecified),inactive
21,Cc1ccc(-c2nn(-c3ccccc3)cc2/C=C2\SC(=S)N(CCCCCC(=O)O)C2=O)o1,126 µM (active)
22,C[n+]1ccc(/C=C/c2c[nH]c3ccccc23)cc1,100 µM (active)
23,COC(=O)Cc1csc(/N=C/c2c(O)n(-c3cccc(C(F)(F)F)c3)c(=O)c3ccccc23)n1,inactive
24,COc1cc(-c2nnn(CC(=O)NCc3ccccc3)n2)cc(OC)c1OC,inactive
25,CCO[C@@H]1OC(C(=O)N2CCOCC2)=C[C@H](C)[C@H]1CCCO,inactive
26,CC1CCN(c2ccc3c(c2)S(=O)(=O)c2cc(C(=O)O)ccc2C3=O)CC1,inactive
